Bioassay records as filed in PubChem.
S2 tox – cell viability loss in ATXN counter-screen; AID 651635; actives 0.49% (n = 400,000); Potency, µM (highest dose often 56.7 µM), actives largely listed as cytotoxic; S2 cells (HEK-293 line with an ATXN2-luciferase reporter) viability, CellTiter-Fluor protease fluorescence, 24 h; also: nearly all actives have a fitted effect of over 40% in size
HepG2 viability – HepG2 cytotoxicity, counter-screen for TGF-b inhibitors | HepG2 CAGA-GFP viability, ATP luminescence, 18 h | Potency, µM (series often up to 46.1 µM), most hits filed as cytotoxic | actives 0.76% (n = 410,000) | AID 588856
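CellTiter-Glo luminescence gave cytotoxicity after 18 hours at 37 degrees C. The cells were HepG2 CAGA-GFP in 1% FBS DMEM, stimulated with 500 pg/mL TGF-beta after compound addition. %Activity was normalised to no-cell wells (complete cell-killing) and DMSO (no toxicity), and curves were fitted and classified.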
ATXN2 expr inh – inhibitors of ATXN2 expression | Potency, µM (series often up to 57 µM), hits mostly inhibitors | AID 1745845 | HEK-293 ATXN2-luciferase reporter, luminescence, 24 h | actives 0.72% (n = 360,000); also: nearly all actives have a fitted effect of over 55% in size
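qHTS (up to 57 uM final) was run with 24 h compound exposure of reporter cells at 37 °C. Each well was multiplexed: SteadyGlo luminescence measured ATXN2-luciferase expression after a fluorogenic Gly-Phe-AFC viability readout (25 uM final).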
TDP1 cell noCPT – qHTS for Inhibitors of human tyrosyl-DNA phosphodiesterase 1 (TDP1): qHTS in cells in absence of CPT; actives 15% (n = 420,000); Potency, µM (doses to about 46.2 µM), most hits filed as inhibitors; DT40 Tdp1-/- hTDP1 cells, no CPT, ATP luminescence, 48 h; also: nearly all actives have a fitted effect of over 55% in size
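Stably hTDP1-transfected Tdp1-null chicken DT40 cells were treated with library compounds minus camptothecin and grown for at least 48 hr at 37 °C, after which cellular ATP was quantified by luminescence.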
TGFb SMAD3 inh – blocks TGF-b signaling; HepG2 CAGA-GFP TGF-b/SMAD3 reporter, GFP fluorescence, 18 h; TGF-beta stimulated, 500 pg/mL final; actives 1.2% (n = 410,000); AID 588855; Potency, µM (doses to about 46.1 µM), actives largely listed as inhibitors; also: nearly all actives have a fitted effect of over 65% in size
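Per well, imaged GFP fluorescence of HEPG2 CAGA-GFP cells gives the signal; cells get compound, then TGF-beta (500 pg/mL final), 18 h at 37 degrees C; %Activity versus -TGF-beta and +DMSO controls.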
TDP1 cell CPT – DT40-hTDP1 cell growth loss with CPT | chicken DT40 Tdp1-/-;hTDP1 cells + 20 nM CPT, ATP luminescence, 48 h | Potency, µM (top dose mostly 46.2 µM), hits mostly inhibitors | actives 12% (n = 420,000) | AID 686979; also: nearly all actives have a fitted effect of over 55% in size
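Chicken DT40 Tdp1-/- cells stably complemented with human TDP1 were seeded at 400 cells/well in medium containing 20 nM camptothecin, exposed to pin-transferred compounds, and grown at 37 °C for at least 48 hr. Viability was read as ATP luminescence.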
Hits are given with their value; n = inactive; u = inconclusive; x = no result given. Rows were chosen to be rich in hits. Some 17% of all compounds tested hit in one or more screens of this group. Calls follow the shape of the dose curve; as a rule, active = well fitted curve in the direction sought with a large enough effect; inconclusive = small, poorly fitted or top-dose-only effect, or another doubt; inactive = no such curve, though single readings can be large; an effect the other way counts as inactive or inconclusive.

SMILES | S2 tox | HepG2 viability | ATXN2 expr inh | TDP1 cell noCPT | TGFb SMAD3 inh | TDP1 cell CPT
CCCNC(=O)C1(C)CCCN(Cc2ccc(C(F)(F)F)cc2)C1 (stereo unspecified) | n | n | n | u | n | 21µM
Cc1cc(C(=O)NN)n[nH]1 | n | n | n | n | n | u
Cc1cc(C)nc(/N=C(\NC(=O)C(C)(C)C)Nc2ccccc2)n1 | n | n | n | n | n | n
O=C(C1CCN(CC2CC=CCC2)CC1)N(CCc1ccccc1)Cc1ccccc1 (stereo unspecified) | u | n | n | n | n | n
C/C(=N\NC(=O)c1ccccc1F)c1ccc2c(c1)Nc1ccccc1S2 | n | n | n | 23µM | u | 5.8µM
CC(=O)N[C@@H]1[C@H](O[C@@H]2c3ccc(c(Cl)c3)Oc3cc4cc(c3O[C@H]3O[C@H](CO)[C@@H](O)[C@H](O)[C@H]3NC(=O)CCCCCCCC(C)C)Oc3ccc(cc3Cl)C[C@H]3NC(=O)[C@H](N)c5ccc(O)c(c5)Oc5cc(O)cc(c5)[C@H](NC3=O)C(=O)N[C@H]4C(=O)N[C@H]3C(=O)N[C@@H]2C(=O)N[C@@H](C(=O)O)c2cc(O)cc(O[C@H]4O[C@H](CO)[C@@H](O)[C@H](O)[C@H]4O)c2-c2cc3ccc2O)O[C@H](CO)[C@@H](O)[C@@H]1O | x | x | n | x | x | x
Cc1cc(C)nc(NC(=O)c2c(F)c(F)c(F)c(C(=O)Nc3cc(C)cc(C)n3)c2F)c1 | u | n | n | 16µM | u | u
C/C=C1\COC(C(=O)NCc2ccccn2)(C(F)(F)F)C=C1C=C(C)C (stereo unspecified) | x | n | x | x | n | x
Cc1nn(C)c(C)c1CN(C)S(=O)(=O)c1ccc(F)cc1 | n | n | n | 21µM | n | u
Cc1ccc(NC2=CC(=O)C(=O)c3ccccc32)c(C)c1 | u | 5µM | x | 18µM | u | 4.6µM
O=C(CSc1cccc[n+]1[O-])c1ccccc1Br | u | n | n | 5.17µM | u | 3.66µM
Cc1cccc(OCC(=O)Nc2nonc2-c2ccc(Br)cc2)c1C | n | n | n | u | u | 18µM
S=C(NCCCCN(Cc1ccc(Cl)cc1)c1ccc(Br)cn1)NCCCc1cnc[nH]1 | u | n | u | n | u | 7.1µM
COc1ccc(NS(=O)(=O)c2cccc(C(=O)N/N=C/c3c(F)c(F)c(F)c(F)c3F)c2)cc1 | u | n | u | 23.1µM | u | 20.6µM
O=C(Nc1ccc(Cl)cc1)C1C2CCC3C(CCC21)C3(Cl)Cl (stereo unspecified) | n | n | n | u | u | u
CN(C)C(=O)c1ccc(/C=C/c2ccnc3ccccc23)cc1 | x | n | x | 16µM | u | u
Cc1ccc(NS(=O)(=O)c2ccc3c(c2)NC(=O)CO3)cc1Cl | n | n | x | u | u | 18µM
CCOC(=O)c1ccc(-n2c(CCC(=O)O)ccc2-c2ccc(Br)cc2)cc1 | x | n | x | u | u | u
Cc1ccc(-c2nc(NCc3cccnc3)c3ccccc3n2)cc1 | u | n | n | n | n | n
Cc1cc2oc(=O)c(CC(=O)NCCCN(C)C)c(C)c2c2occ(C(C)(C)C)c12 | 22µM | 22µM | n | u | u | u
O=C(Cc1ccccc1)Nc1ccc2oc(-c3cccnc3)nc2c1 | n | n | n | n | n | n
CCc1ccccc1NS(=O)(=O)c1ccc2c(c1)C(C)(C)C(=O)N2C | n | n | n | u | n | u
Cc1ccc(-c2nc3ncccc3o2)cc1NC(=O)COc1ccc(C(C)C)cc1 | u | n | u | 16µM | n | u
COc1ccc([C@H]2CC(=O)C=C(c3cc(C=O)ccc3OC)C2)cc1OC | n | n | n | u | n | u
Fc1ccc(-c2nc3c4ccccc4ccn3c2Cc2ccccc2C(F)(F)F)cc1 | n | n | n | u | u | u
COc1ccc(/C=C/C(=O)Nc2c(C(=O)O)[nH]c3ccccc23)cc1OC | n | n | n | u | n | 21µM
